Rows were chosen to be rich in hits. Some 3.6% of all compounds tested hit in one or more screens of this group.
Myeloid diff 2: myeloid differentiation induction; ER-HoxA9 myeloid progenitors, lysozyme-GFP differentiation, flow cytometry; calls only at 10 µM; actives 1% (n = 360,000);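 active = normalized GFP-positive differentiation at or above the plate's own cutoff, the solvent-only control mean plus 3 SD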;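 also: cells exposed to compound for four days before flow analysis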
NadD block: NadD (S. aureus) enzyme inhibition; purified NadD enzyme, colorimetric absorbance read-out; inhibition, % at 20 µM; actives 0.78% (n = 360,000); AID 602399; in the data active = inhibition above about 26%
FAS TE block: FAS thioesterase (human) inhibition; P49327; recombinant FAS-TE, OMFH fluorogenic substrate, fluorescence endpoint; inhibition, % at 15 µM; actives 0.67% (n = 360,000); AID 602261;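 active = compounds whose normalised, plate-corrected inhibition of enzyme fluorescence in the single-dose primary screen is 50% or more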;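 also: 0% = DMSO with enzyme and 100% = substrate without enzyme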
NRP1-CendR mod: alters CendR peptide binding to human NRP-1. O14786. FAM-RPARPAR peptide binding to NRP-1, fluorescence polarization. inhibition, % at 25 µM. actives 0.85% (n = 360,000);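 active = inhibition or corrected inhibition above about 18%, plus a signal ratio from 0.5 to 1.5, limit read from the data, passing the limit was not always enough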
Target sequence (O14786 whole entry, looked up): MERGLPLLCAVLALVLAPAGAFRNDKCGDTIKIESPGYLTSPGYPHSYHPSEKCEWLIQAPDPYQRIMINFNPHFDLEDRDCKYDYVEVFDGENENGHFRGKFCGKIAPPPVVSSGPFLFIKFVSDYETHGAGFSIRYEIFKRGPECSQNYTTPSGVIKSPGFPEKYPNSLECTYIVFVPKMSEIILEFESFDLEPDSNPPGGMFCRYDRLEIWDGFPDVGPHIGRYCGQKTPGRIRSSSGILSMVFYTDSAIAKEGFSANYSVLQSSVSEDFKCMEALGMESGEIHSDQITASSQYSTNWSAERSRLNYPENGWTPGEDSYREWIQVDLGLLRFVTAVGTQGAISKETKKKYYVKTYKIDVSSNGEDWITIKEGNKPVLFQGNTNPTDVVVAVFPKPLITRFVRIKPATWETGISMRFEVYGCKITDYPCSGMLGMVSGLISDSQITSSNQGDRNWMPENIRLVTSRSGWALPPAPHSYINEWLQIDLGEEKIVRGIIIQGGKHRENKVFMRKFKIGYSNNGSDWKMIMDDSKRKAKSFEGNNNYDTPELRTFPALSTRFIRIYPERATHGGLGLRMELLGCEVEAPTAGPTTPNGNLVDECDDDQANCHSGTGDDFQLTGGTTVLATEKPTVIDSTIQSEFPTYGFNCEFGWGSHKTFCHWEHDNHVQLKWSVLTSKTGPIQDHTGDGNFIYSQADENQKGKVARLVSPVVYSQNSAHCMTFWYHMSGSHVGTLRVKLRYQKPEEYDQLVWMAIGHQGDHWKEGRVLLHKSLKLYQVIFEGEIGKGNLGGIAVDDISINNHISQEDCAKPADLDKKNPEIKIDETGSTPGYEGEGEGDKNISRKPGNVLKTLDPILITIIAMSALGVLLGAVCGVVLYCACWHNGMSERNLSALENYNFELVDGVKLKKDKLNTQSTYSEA
CRFR2-BP antag: CRF-BP/CRF-R2 complex antagonism; HEK293 CRF-R2/CRF-BP, CRF-induced calcium fluorescence; inhibition, % at 11.8 µM; actives 0.59% (n = 350,000);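 active = inhibition of the ligand-induced calcium signal above about 50% at the single tested concentration, limit read from the data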
Myeloid diff CP1: compounds promoting myeloid differentiation; shares compounds with Myeloid diff 2; calls only; ER-HoxA9 myeloid progenitors, GFP/Mac1 double-positive flow; AID 651706; actives 2% (n = 2,300);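 active = share of green or green-and-red cells above 9 and 9% in run 1 or 4 and 3% in run 2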
GFP autofluor: flagged as fluorescent in myeloid differentiation counter-screen. actives 7.4% (n = 2,300). shares compounds with Myeloid diff 2. ER-HoxA9 myeloid progenitors, no estrogen, GFP autofluorescence flow cytometry; vehicle wells 0%, positive control 100%. fluorescence response, % (concentration not given with the values);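 active = over 5% cells positive for green fluorescent reporter, or over 2% positive for both it and APC stain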;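 also: range taken on the double positive population between DMSO and positive control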
The depositor's hits bear a star; i = inactive; . = not tested or not shown; + = active, no number.

SMILES	Myeloid diff 2	NadD block	FAS TE block	NRP1-CendR mod	CRFR2-BP antag	Myeloid diff CP1	GFP autofluor
COc1cccc(C#CC2=CC(=O)CC(C)(C)C2)c1	i	-0.4	6.1	-7.0	5.4	.	.
Cc1cc(C)n(-c2cc(N3CCN(S(=O)(=O)c4ccc(C)c(C)c4)CC3)ccc2[N+](=O)[O-])n1	i	14.0	24.0	1.7	11.2	.	.
COC(=O)[C@@]12C[C@@H](CC(=O)N3CCN(C(=O)c4ccco4)CC3)C(=O)N(Cc3ccc4c(c3)OCO4)C1=CCC(C)(C)C2	i	.	.	-9.0	.	.	.
CN(CC(=O)Nc1ccccc1Cl)C(=O)COC(=O)Cc1ccc(F)cc1	i	6.1	-3.9	0.5	-8.4	.	.
CC1CC(C)CN(c2ncc3c(n2)CC(c2ccccc2)CC3=O)C1 (stereo not given)	+	8.5	26.2	-6.8	-1.7	i	0.0
O=C(NN(Cc1ccccc1)Cc1ccccc1)c1ccccc1	i	-0.2	-1.4	16.2	9.8	.	.
CCn1c(-c2ccc(F)cc2)n[nH]c1=S	i	2.4	-5.1	-2.0	15.8	i	0.0
NC(=O)Cn1cc(/C=N\NS(=O)(=O)c2ccc(Cl)cc2)c2ccccc21	i	1.8	-1.4	10.2	-0.8	.	.
CCN1C(=O)c2cccc3c(N)ccc(c23)C1=O	i	-7.6	-159.6	120.5	-136.0	.	.
O=S(=O)(c1ccc(Cl)cc1)N1CCC2(CC1)OCCO2	i	0.5	-4.4	3.4	25.7	.	.
Cc1ccc(C(=O)CSc2nnc(-c3cccnc3)n2N)cc1	i	-4.4	1.1	-12.4	-7.4	i	0.0
COc1ccccc1NS(=O)(=O)c1cc([N+](=O)[O-])ccc1N/N=C/c1c[nH]c2ccccc12	+	25.6	2.8	-65.3	-58.3	i	46.2*
COC(=O)C1=C(C(=O)OC)[C@@H]2N(Cc3ccccc3)c3ccccc3[C@@]23C[C@@H](C(=O)OC)N(C(=O)c2cccs2)C3=N1	i	2.9	23.4	-3.7	0.6	.	.
O=C(NCCCN1CCOCC1)/C(=C/c1ccc(F)cc1)NC(=O)c1ccccc1	i	-3.8	-4.7	-5.8	3.7	.	.
CC(=O)c1sc(NC(=O)CCS(=O)(=O)c2ccc(C)cc2)nc1C	i	-2.9	-3.8	-11.7	3.0	i	0.0
C/C(=N\NC(=O)CNc1ccc(F)cc1)c1cc2ccccc2o1	+	2.3	7.6	-1.5	-8.9	i	0.0
CCN(CC)CCN(C(=O)c1ccc(N2C(=O)CCC2=O)cc1)c1nc2cc3c(cc2s1)OCCO3	+	-0.6	-3.9	2.8	-0.5	i	0.3
CCN1C[C@@H]2[C@@H]3C(=O)N(Cc4ccccc4)C(=O)[C@@H]3[C@](Cc3ccccc3)(C1=O)N2C(=O)c1ccc(C(C)(C)C)cc1	i	13.7	19.9	6.3	-10.6	.	.
CC(=O)Nc1ccc(NC(=O)c2nc(S(=O)(=O)Cc3ccccc3)ncc2Cl)cc1	i	-4.8	23.3	13.6	35.2	.	.
COc1ccc(N(CC(=O)Nc2cccnc2)S(=O)(=O)c2ccc(C)cc2)cc1Cl	i	1.7	5.7	1.0	-13.2	.	.
CCOc1ccc2nc(N3CCC(C(=O)N4CCN(C5CCCCC5)CC4)CC3)sc2c1	i	-4.0	-1.8	9.9	19.2	i	0.0
COC(=O)COc1ccc(S(=O)(=O)Nc2ccc3c(c2)OCO3)cc1Cl	+	-5.8	5.9	1.5	-9.5	i	0.0
N#C/C(=N\Nc1ccc(S(=O)(=O)N2CCc3ccccc32)cc1)C(N)=S	+	23.1	13.4	-12.5	40.4	i	0.0
Cc1ccc(NC(=O)C(C)N2CCCc3ccccc32)cc1S(=O)(=O)N1CCOCC1 (stereo not given)	i	-0.5	17.3	-1.8	-8.2	.	.
CCOC(=O)N1CCC(N2CCN(S(=O)(=O)c3ccc(OC)cc3)CC2)CC1	i	-2.2	1.3	4.1	-9.8	i	3.5*
SMILES	Myeloid diff 2	NadD block	FAS TE block	NRP1-CendR mod	CRFR2-BP antag	Myeloid diff CP1	GFP autofluor
COC(=O)c1ccccc1NC(=O)C1CCC(=O)N1S(=O)(=O)c1ccc(C)cc1 (stereo not given)	i	-6.0	-1.3	0.0	18.6	i	0.0
CC1CC(C)CN(C(=O)C(NS(=O)(=O)c2ccc3c(c2)oc(=O)n3C)C(C)C)C1 (stereo not given)	i	-2.0	-1.6	12.4	3.5	.	.
Cc1ccc(C)c2sc(N3CCN(C(=O)c4ccc([N+](=O)[O-])o4)CC3)nc12	i	-3.3	48.4	2.5	9.0	i	0.3
COc1ccc(Cl)cc1NC(=O)CN(C)C(=O)Cn1cnc2c1c(=O)n(C)c(=O)n2C	i	-4.4	-1.5	-2.7	-2.6	.	.
Cc1ccc2oc(-c3cccc(NC(=S)NC(=O)c4cccs4)c3)nc2c1	i	-2.7	-9.5	-23.8	-5.2	.	.
Cc1cccn2cc(COc3ccc(-c4ccccc4)cc3)nc12	+	3.8	34.2	5.1	7.4	+	0.6
Oc1[nH]c2ccccc2c1C=Nc1ccccc1	i	-8.2	-0.5	0.4	7.5	i	0.0
CCCNC(=O)c1nn2c(C(F)(F)F)cc(-c3ccccc3)nc2c1Cl	i	-4.0	4.6	7.2	-2.1	.	.
COc1cccc(C(=O)NCC(c2cccs2)N2CCc3ccccc32)c1 (stereo not given)	i	0.2	18.8	-6.3	13.0	.	.
CCCNS(=O)(=O)c1cccc(C(=O)NC2CCCc3ccccc32)c1 (stereo not given)	i	-0.9	5.4	-1.0	51.9*	i	0.3
Cn1c(CCNC(=O)OC(C)(C)C)n[nH]c1=S	i	-3.0	-14.9	-4.1	-1.0	.	.
CSc1nc(C)cc(C)c1C#N	+	0.2	-5.6	7.4	1.2	i	0.3
COc1ccccc1NC(=O)Nc1c(C)n(C)n(-c2ccccc2)c1=O	i	4.6	-5.7	-7.8	19.6	i	0.0
C[C@]1(C(=O)NCCCNc2ncc(C(F)(F)F)cc2Cl)C=C[C@@H](Cc2ccccc2)N1C(=O)c1ccccc1	i	-1.9	17.8	-2.9	10.7	i	0.0
COc1ccc2[nH]c3c(c2c1)CCNC3c1ccc([N+](=O)[O-])o1 (stereo not given)	+	24.9	-52.0	-14.0	-24.1	i	98.6*
CCCN1C(=O)c2cccc3c(N4CCCCC4)ccc(c23)C1=O	+	2.1	-145.8	133.5	-240.9	i	0.7
COc1ccc(/C=C2\SC(=S)N(NS(=O)(=O)c3ccc(C)cc3)C2=O)c(OC)c1	i	14.4	6.3	-67.7	35.1	i	0.0
COc1cc2c(cc1OC)/C(=C/C#N)NC(C)(C)C2	i	8.1	-7.0	-7.9	7.1	.	.
Cc1ccc(S(=O)(=O)N2CCOCC2)cc1NC(=O)c1ccc(F)cc1F	i	2.2	-4.7	-5.0	-0.8	.	.
O=C(NC1CC1)c1cccc(NC(=O)c2cnn(-c3ccccc3)n2)c1	+	2.2	3.4	6.6	7.5	i	4.5
COC1=CC(=O)OC(c2cccc(C#N)c2)C1 (stereo not given)	i	.	.	6.8	.	.	.
